“And” between values parts separate entries of the source, which are not always exact repeats. Equal entries are not always repeated. Among all 91,000 compounds or so, about 130 (0.14%) were called active. About 3% were inconclusive and are not listed. The call rests on the fitted dose curve; in most records, active means well fitted inhibition curve with a large enough effect; inconclusive means small, poorly fitted or top-dose-only effect; inactive means flat fitted curve, though single readings scatter. The list comes from a sample in which actives are over-represented; it also holds similar structures and randomly drawn compounds. Where a structure was tested more than once in an assay, its records may differ in their call.
system: Uracil-DNA glycosylase; assay: Primary qHTS assay for inhibitors of Activation Induced Cytidine Deaminase (AID): UDG Counterscreen signal; settings: FRET deamination/UDG coupled assay, UDG read, 4 h; series mostly up to 115 µM; activity change, negative = inhibition: at the top concentration; further: nearly all actives have a fitted effect of over 65% in size
Text: Assay Provider (PI) Patricia Gearhart Ph.D.
National Institute on Aging
National Institute of Health (NIH), Bethesda, MD
Assay Provider (PI) Rahul Kohli Ph.D.
Perelman School of Medicine
University of Pennsylvania, Philadelphia, PA
Activation-Induced Deaminase (AID) is a cytosine deaminase which converts cytosine into uracil within stretches of ssDNA. The presence of uracil in DNA initiates a cascade of mutagenic DNA repair to introduce point mutations and DNA double strand breaks. Specific targeting of AID to the immunoglobulin heavy chain loci (Igh) promotes mutagenesis in the antibody variable region for somatic hypermutation (SHM) or switch regions leading to class switch recombination (CSR). However, AID also plays a role in accumulating unnecessary mutations across the genome. Mis-targeting of AID results in the initiation of tumor development and leads to greater drug resistance among cancer cells when continually expressed. To identify an AID inhibitor, a small molecule library will be screened in collaboration with NCATS core facility at NIH. To confirm biological function, inhibitors will be examined in an in vitro murine B-cell activation assay and subsequent secondary validation screens. Top molecules will be further screened to identify inhibitory efficacy against a wild type primary splenocytes assay. Using these approaches, we hope to identify a small molecule with great efficacy and low toxicity for use as a molecular probe to further characterize AID's intricacies, or even as a therapeutic.
A FRET based analysis of cytosine deamination, was developed to identify potential inhibitors of AID catalytic activity. This screen has two signal output, Read 1 evaluates the AID inhibition response. The second readout (Read 2) evaluates UDG response and is uses as a counterscreen to exclude false positive inhibitors. Inhibition in AID and inactivity in the UDG signal is the desired outcome for this assay.
SEQUENCE No. (e.g., 1, 2, 3, etc.); […] (e.g., Cells, Incubation, Reagent, etc.); VALUE; DESCRIPTION
1a; Reagent; 3 uL; [4/3x] 1 uM AID/2.67 U/mL UDG
1b; Reagent; 3 uL; 2 U/mL UDG
1c; Reagent; 3 uL; 1 uM AID
2a; Compound; 46 nL; Follow-up plates (0.64 uM - 10 mM)
2b; Control; 46 nL; ATA ([…] - 10 mM)
3; Time; 10 min; incubation at room temperature
5; Time; 4 hr; incubation at room temperature
6; Reagent; 4 uL; [2x] 250 mM NaOH
7; Time; 15 sec; centrifuge at 1000 rpm
8; Time; 30 min; incubation at room temperature
9a; Detection; fluorescence (Read 1: AID); EnVision (PerkinElmer) plate reader, 540 excitation and 590 emission filters
9b; Detection; fluorescence (Read 2: UDG); EnVision (PerkinElmer) plate reader, 560 excitation and 665 emission filters
NOTES (numbers refer to sequence above)
1a; Reagents were dispensed in a medium-binding black solid-bottom Greiner plates (789176F) using a BioRptr liquid dispenser. Dispense 3 uL of [4/3x] 1 uM AID (provided by Kohli lab) and [4/3x] 2 U/mL UDG (NEB M0280L) into columns 1, 2, 5 to 48.
1b; Dispense 3 uL of [4/3x] 2 U/mL UDG into column 3.
1c; Dispense 3 uL of [4/3x] 1 uM AID into column 4.
2a; Compound (7-points [uM] (0.64; 3.2; 16; 80; 400; 2,000; 10,000; 20,000) double pin-transferred (Dip Factor = 2) using the Kalypsys (Wako USA) pintool equipped with a 1536 pinhead for a final concentration range of 7.32 nM - 114 uM.
2b; 10 mM Aurintricarboxylic Acid (Sigma A1895) (ATA, 8-point, n = 2, 1:2.5 dilution in column 2) double pin-transferred (Dip Factor = 2) using the Kalypsys (Wako USA) pintool equipped with a 1536 pinhead for a [final] range of 186 nM - 114 uM.
3; Room temperature incubation.
4; Dispense 1 uL of substrate mixture from the Kohli lab [4x] […] DJC20 and [4x] 250 nM DJC23 into columns 1 to 48 .
5; Room temperature incubation.
6; Dispense 4 uL of substrate mixture [2x] 250 mM NaOH into columns 1 to 48.
7; Centrifugation step to remove bubbles.
8; Room temperature incubation
9a; Fluorescence signal (column label AID) was read using the EnVision plate reader. […]
On the % scale 0 is the no-effect control and ±100 the full control effect; potency means the concentration at half of the fitted maximal effect.

SMILES	activity change, negative = inhibition	Potency
COCCNC(=O)CS(=O)Cc1nc(-c2ccc(C)cc2)oc1C (stereo not drawn)	10.9% (inactive)	–
O=C(NC1CCCC1)C1CC=CCC1c1nc2ccccc2s1 (stereo not drawn)	-7.21% (inactive)	–
Clc1cccc(-n2ncc3c(NCCc4ccccc4)ncnc32)c1	–	inactive and 89.1 µM (active)
COC(=O)CNC(=O)/C(C)=C/c1ccccc1	-1.2% (inactive)	–
O=C(NC1C2CC3CC(C2)CC1C3)c1cccc(Br)c1 (stereo not drawn)	2.83% (inactive)	–
CC(C)Cc1nc(NCc2ccncc2)c(C#N)c2c1CCCC2	4.28% (inactive)	–
CN(C)C1(c2nnnn2-c2cccc(C(F)(F)F)c2)CCCC1	-4.85% (inactive)	–
CC(C)(C)C(=O)NCCCC(=O)NCc1cccnc1	-10.4% (inactive)	–
CC1CCC(NC(=O)/C=C/c2ccc(C(=O)NC3CC3)cc2)CC1 (stereo not drawn)	-3.82% (inactive)	–
Cc1ccc(C)c(OCc2ccc(-c3nc(C#N)c(NC(C)C)o3)o2)c1	–	70.8 µM (active)
C=CCNC(=O)NC(=O)CN(C)Cc1ccc(-c2ccc(Br)cc2)o1	2% (inactive)	–
CC(OC(=O)c1cc(=O)c2ccccc2o1)C(=O)Nc1cc(C(F)(F)F)ccc1Cl (stereo not drawn)	3.41% (inactive)	–
Cc1ccc(C(=O)N2CCCc3cc(C(=O)NCCC(C)C)ccc32)cc1	1.89% (inactive)	–
COc1ccccc1C(=O)Nc1ccc(O)c(-c2nc3ccccc3o2)c1	0% (inactive)	–
O=C(COC(=O)c1cnc2ccccc2n1)NC12CC3CC(CC(C3)C1)C2	7.71% (inactive)	–
COCCNC(=S)NNC(=O)Cc1ccc(OC)c(OC)c1	-11.8% (inactive)	–
COC(=O)Cn1cnc2c(sc3nc(C4CCCCC4)c4c(c32)CCC4)c1=O	2.71% (inactive)	–
COc1ccc(C(=O)COC(=O)C(C)Oc2ccc(F)cc2)cc1OC (stereo not drawn)	-15.6% (inactive)	–
O=C(O)c1ccc(Nc2nc(-c3ccc4ccccc4c3)cs2)cc1O	17.7% (inactive)	–

SMILES	activity change, negative = inhibition	Potency
CC(C)CCNC(=O)COC(=O)c1cc(-c2ccco2)nc2ccccc12	-2.97% (inactive)	–
CC(Oc1ccc(/C=C(/C#N)c2nc3ccccc3[nH]2)cc1)C(=O)O (stereo not drawn)	-8.6% (inactive)	–
Cc1cccc(C(=O)Nc2ccc3nsnc3c2)c1	-2.27% (inactive)	–
CNC(=O)c1ccc2c(c1)CCCN2C(=O)c1ccc(Cl)cc1	4.74% (inactive)	–
CC(=O)N(Cc1ccc2[nH]ccc2c1)C1CC1	12.3% (inactive)	–
O=C(c1ccn(COc2ccccc2)n1)N1CCN(Cc2ccc(Cl)cc2)CC1	-10.4% (inactive)	–
CCc1ccc(Sc2cc(C(=O)NC3CCCC3)c3ccccc3n2)cc1	2.07% (inactive)	–
Ic1nc[nH]c1I	10.9% (inactive)	–
CCN(CC)S(=O)(=O)c1ccc([N+](=O)[O-])cc1	-6.65% (inactive)	–
O=C(NCc1ccc2c(c1)OCO2)c1cccc(N2CCCN(Cc3ccc(F)cc3)C2=O)c1	3.74% (inactive)	–
COc1cc(C(=O)Nc2ncccc2C)cc(Cl)c1OC(C)C	8.76% (inactive)	–
O=C(NCc1coc(-c2cccs2)n1)c1cccc(C(F)(F)F)c1	-14.5% (inactive)	–
CCCn1nc(C(=O)OCC(N)=O)c2ccccc2c1=O	2.78% (inactive)	–
CC(=O)Nc1ccc(NC(=O)Nc2ccccc2Cl)cc1	-8.72% (inactive)	–
CN(C)c1ccc(NC(=O)CCC2CCCC2)cc1	-8.67% (inactive)	–
Cc1ccc(C)c(S(=O)(=O)N2CCN(C(=O)CCc3ncc(-c4ccc(F)cc4F)o3)CC2)c1	-8.7% (inactive)	–
CCc1nnc(SCC(=O)Nc2ccc(Cl)c(Cl)c2)n1-n1cccc1	3.88% (inactive)	–
Cc1ccccc1NC(=O)/C(C#N)=C/c1ccc(OC(=O)c2ccccc2)cc1	-6.05% (inactive)	–
O=C(CCc1ccncc1)Nc1ccccc1	-0.596% (inactive)	–

— PubChem BioAssay AID1347430 (National Center for Advancing Translational Sciences (NCATS), 2020)
